# Source: article PMC7862700, “An all-to-all approach to the identification of sequence-specific readers for epigenetic DNA modifications on cytosine”
# What was measured:
# Assay in all cases: DAPPL (digital affinity profiling via proximity ligation, sequencing); 10 mM Tris-HCl pH 7.5, 50 mM NaCl, 1 mM DTT, 4% glycerol, room temperature, 30 min; GST-TFs on glutathione beads, 16-mer random dsDNA library, 0.1% formaldehyde crosslink after washing; high values mean tight binding
# [1] = biological target: T1, FLI1 (Homo sapiens, UniProt Q01543 1-452); conditions: protein: recombinant; tags: N-terminal GST; dsDNA, one strand shown
# T1 sequence: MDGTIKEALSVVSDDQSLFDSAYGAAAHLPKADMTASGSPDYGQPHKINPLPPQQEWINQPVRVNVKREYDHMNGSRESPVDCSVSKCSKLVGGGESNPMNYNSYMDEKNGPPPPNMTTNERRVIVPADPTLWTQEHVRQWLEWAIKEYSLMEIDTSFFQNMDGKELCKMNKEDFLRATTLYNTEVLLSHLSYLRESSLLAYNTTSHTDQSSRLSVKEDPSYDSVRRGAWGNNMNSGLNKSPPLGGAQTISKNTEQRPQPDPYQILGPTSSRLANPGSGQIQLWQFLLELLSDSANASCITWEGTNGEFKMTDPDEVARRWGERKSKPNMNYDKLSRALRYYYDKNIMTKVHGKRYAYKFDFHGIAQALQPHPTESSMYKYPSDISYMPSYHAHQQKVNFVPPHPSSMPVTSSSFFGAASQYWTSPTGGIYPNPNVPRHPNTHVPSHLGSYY
# Method in brief: (§1)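 A tag-only sample was pooled with DNA-barcoded human transcription factors that had been expressed in yeast as GST fusions and captured on glutathione beads. The pools were incubated for 30 min at room temperature with 200 nmole of a random double-stranded 16-mer DNA library in Tris/NaCl/DTT/glycerol buffer, then washed, crosslinked with 0.1% formaldehyde, proximity-ligated (BsaI/T4 ligase, 1 h, 37 °C), PCR-amplified and sequenced on an Illumina NextSeq500. Binding signal is each hexamer's read frequency for a factor divided by its frequency for the tag-only sample.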
# [2] = biological target: T2, ELK1 (Homo sapiens, UniProt P19419 1-428); conditions: protein: recombinant; tags: N-terminal GST; dsDNA, one strand shown
# T2 sequence: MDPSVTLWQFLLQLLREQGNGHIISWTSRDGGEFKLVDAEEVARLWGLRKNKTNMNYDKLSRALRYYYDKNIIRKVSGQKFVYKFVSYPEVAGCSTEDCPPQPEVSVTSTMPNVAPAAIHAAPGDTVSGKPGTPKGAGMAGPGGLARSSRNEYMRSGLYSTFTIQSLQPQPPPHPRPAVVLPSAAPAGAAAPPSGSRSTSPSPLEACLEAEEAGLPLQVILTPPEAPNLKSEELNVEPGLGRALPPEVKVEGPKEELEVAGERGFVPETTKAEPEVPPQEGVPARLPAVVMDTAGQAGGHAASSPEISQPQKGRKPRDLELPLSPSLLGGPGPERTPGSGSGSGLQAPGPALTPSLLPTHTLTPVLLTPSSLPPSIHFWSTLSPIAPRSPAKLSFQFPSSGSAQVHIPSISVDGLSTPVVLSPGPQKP
# Method in brief: as §1
# [3] = biological target: T3, GABPA (Homo sapiens, UniProt Q06546 1-454); conditions: protein: recombinant; tags: N-terminal GST; dsDNA, one strand shown
# T3 sequence: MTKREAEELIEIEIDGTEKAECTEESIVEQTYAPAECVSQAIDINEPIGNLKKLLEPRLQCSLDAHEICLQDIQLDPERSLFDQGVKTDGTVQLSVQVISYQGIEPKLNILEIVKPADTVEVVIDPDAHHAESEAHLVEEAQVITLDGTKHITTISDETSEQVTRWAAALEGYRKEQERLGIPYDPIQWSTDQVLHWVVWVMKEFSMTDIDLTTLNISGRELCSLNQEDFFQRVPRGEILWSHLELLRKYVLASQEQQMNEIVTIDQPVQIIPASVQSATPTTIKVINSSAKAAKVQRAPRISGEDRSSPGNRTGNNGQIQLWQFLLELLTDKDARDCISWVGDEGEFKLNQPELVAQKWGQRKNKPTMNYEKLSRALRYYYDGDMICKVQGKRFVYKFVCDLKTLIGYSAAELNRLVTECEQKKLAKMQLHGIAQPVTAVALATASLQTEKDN
# Method in brief: as §1
# [4] = biological target: T4, ERG (Homo sapiens, UniProt P11308 1-479); conditions: protein: recombinant; tags: N-terminal GST; dsDNA, one strand shown
# T4 sequence: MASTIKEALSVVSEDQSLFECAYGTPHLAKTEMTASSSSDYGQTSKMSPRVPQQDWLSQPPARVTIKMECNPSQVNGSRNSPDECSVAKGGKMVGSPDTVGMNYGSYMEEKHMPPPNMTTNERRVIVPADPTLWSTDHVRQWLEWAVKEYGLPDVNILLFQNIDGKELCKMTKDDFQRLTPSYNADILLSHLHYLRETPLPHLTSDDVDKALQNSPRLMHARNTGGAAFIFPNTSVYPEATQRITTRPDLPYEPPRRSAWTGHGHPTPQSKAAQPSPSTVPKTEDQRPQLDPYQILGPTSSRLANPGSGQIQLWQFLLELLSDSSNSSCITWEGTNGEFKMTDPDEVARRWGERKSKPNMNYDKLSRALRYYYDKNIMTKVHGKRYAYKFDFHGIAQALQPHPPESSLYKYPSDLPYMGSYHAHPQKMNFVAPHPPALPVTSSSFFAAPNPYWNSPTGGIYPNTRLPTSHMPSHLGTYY
# Method in brief: as §1
# [5] = biological target: ELF1 (Homo sapiens, UniProt P32519 1-619); conditions: protein: recombinant; tags: N-terminal GST; dsDNA, one strand shown
# Method in brief: as §1
# [6] = biological target: T5, EHF (Homo sapiens, UniProt Q9NZC4 1-300); conditions: protein: recombinant; tags: N-terminal GST; dsDNA, one strand shown
# T5 sequence: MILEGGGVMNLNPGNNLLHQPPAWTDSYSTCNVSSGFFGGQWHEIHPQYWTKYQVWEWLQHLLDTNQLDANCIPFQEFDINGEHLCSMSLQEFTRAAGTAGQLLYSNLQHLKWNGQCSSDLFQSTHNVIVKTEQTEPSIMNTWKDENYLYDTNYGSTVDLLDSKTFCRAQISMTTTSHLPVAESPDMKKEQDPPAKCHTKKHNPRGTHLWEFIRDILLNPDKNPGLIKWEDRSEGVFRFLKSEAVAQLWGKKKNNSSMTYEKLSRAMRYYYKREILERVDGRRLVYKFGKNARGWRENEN
# Method in brief: as §1
# [7] = biological target: SPI1 (Homo sapiens, UniProt P17947 1-270); conditions: protein: recombinant; tags: N-terminal GST; dsDNA, one strand shown
# Method in brief: as §1
# [8] = biological target: SPIB (Homo sapiens, UniProt Q01892 1-262); conditions: protein: recombinant; tags: N-terminal GST; dsDNA, one strand shown
# Method in brief: as §1
# [9] = biological target: T6, ELK3 (Homo sapiens, UniProt P41970 1-407); conditions: protein: recombinant; tags: N-terminal GST; dsDNA, one strand shown
# T6 sequence: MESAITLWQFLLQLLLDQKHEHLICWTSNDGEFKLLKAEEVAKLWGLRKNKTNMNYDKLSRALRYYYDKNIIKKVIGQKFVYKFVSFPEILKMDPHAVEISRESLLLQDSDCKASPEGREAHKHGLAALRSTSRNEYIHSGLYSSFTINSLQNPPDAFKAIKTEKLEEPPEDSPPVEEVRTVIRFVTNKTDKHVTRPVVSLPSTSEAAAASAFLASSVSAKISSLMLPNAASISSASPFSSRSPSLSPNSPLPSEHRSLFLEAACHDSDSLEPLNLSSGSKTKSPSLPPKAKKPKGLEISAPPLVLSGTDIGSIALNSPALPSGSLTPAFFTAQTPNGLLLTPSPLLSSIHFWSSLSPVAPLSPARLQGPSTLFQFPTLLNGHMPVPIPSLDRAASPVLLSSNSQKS
# Method in brief: as §1
# [10] = biological target: T7, FEV (Homo sapiens, UniProt Q99581 1-238); conditions: protein: recombinant; tags: N-terminal GST; dsDNA, one strand shown
# T7 sequence: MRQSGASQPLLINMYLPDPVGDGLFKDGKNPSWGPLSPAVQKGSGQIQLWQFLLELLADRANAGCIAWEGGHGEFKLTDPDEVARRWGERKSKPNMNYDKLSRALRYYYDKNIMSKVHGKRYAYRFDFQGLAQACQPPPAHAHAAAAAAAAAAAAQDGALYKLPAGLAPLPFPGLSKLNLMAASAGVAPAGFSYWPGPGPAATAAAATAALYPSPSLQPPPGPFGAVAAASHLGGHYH
# Method in brief: as §1
# [11] = biological target: ETV5 (Homo sapiens, UniProt P41161 1-510); conditions: protein: recombinant; tags: N-terminal GST; dsDNA, one strand shown
# Method in brief: as §1
# [12] = biological target: HSF1 (Homo sapiens, UniProt Q00613 1-529); conditions: protein: recombinant; tags: N-terminal GST; chain copies: 3; dsDNA, one strand shown
# Method in brief: as §1
# [13] = biological target: T8, SPIC (Homo sapiens, UniProt Q8N5J4 1-248); conditions: protein: recombinant; tags: N-terminal GST; dsDNA, one strand shown
# T8 sequence: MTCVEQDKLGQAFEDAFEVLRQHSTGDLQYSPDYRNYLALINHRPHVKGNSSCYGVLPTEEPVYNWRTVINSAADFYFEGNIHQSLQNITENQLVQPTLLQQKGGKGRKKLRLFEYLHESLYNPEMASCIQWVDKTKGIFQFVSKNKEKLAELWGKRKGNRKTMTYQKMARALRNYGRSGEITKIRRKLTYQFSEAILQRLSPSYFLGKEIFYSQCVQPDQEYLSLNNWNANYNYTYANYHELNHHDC
# Method in brief: as §1
# [14] = biological target: ELF4 (Homo sapiens, UniProt Q99607 1-663); conditions: protein: recombinant; tags: N-terminal GST; dsDNA, one strand shown
# Method in brief: as §1
# [15] = biological target: T9, ELK4 (Homo sapiens, UniProt P28324-2 1-405); conditions: protein: recombinant; tags: N-terminal GST; dsDNA, one strand shown
# T9 sequence: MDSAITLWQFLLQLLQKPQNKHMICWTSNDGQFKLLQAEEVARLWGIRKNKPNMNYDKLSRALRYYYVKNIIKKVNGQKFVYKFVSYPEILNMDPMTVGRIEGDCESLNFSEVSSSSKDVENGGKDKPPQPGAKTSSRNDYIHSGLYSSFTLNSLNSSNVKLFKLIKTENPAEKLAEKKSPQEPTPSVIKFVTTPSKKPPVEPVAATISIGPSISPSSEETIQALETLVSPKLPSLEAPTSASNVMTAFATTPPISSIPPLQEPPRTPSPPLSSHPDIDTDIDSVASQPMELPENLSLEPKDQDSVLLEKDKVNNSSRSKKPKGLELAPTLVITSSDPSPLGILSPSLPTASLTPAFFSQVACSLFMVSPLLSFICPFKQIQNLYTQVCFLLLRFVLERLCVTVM
# Method in brief: as §1
# [16] = biological target: T10, ETV2 (Homo sapiens, UniProt O00321 1-342); conditions: protein: recombinant; tags: N-terminal GST; dsDNA, one strand shown
# T10 sequence: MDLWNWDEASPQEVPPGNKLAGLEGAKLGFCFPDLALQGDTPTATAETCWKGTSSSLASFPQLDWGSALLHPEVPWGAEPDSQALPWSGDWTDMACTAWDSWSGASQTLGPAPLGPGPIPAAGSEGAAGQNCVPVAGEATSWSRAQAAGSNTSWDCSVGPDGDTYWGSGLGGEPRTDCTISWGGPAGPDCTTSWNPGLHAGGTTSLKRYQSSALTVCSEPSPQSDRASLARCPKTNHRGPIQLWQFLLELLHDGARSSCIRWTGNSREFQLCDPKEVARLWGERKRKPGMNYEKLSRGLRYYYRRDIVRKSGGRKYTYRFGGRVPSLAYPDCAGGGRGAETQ
# Method in brief: as §1
# [17] = biological target: T11, ELF3 (Homo sapiens, UniProt P78545 1-371); conditions: protein: recombinant; tags: N-terminal GST; dsDNA, one strand shown
# T11 sequence: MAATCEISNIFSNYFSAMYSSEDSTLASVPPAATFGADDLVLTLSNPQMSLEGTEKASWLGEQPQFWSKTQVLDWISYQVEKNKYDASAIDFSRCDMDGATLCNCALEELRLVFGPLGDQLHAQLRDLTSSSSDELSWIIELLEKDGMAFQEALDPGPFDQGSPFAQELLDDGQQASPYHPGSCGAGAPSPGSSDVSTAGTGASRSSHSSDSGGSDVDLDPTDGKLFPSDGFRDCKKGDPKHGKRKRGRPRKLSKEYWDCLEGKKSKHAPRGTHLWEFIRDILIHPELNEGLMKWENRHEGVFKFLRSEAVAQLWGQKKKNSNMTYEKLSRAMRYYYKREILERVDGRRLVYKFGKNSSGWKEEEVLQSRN
# Method in brief: as §1
# [18] = biological target: CRX (Homo sapiens, UniProt O43186 1-299); conditions: protein: recombinant; tags: N-terminal GST; dsDNA, one strand shown
# Method in brief: as §1
# [19] = biological target: ETV1 (Homo sapiens, UniProt P50549 1-477); conditions: protein: recombinant; tags: N-terminal GST; dsDNA, one strand shown
# Method in brief: as §1
# Sequence of ELF4 (Q99607 whole entry): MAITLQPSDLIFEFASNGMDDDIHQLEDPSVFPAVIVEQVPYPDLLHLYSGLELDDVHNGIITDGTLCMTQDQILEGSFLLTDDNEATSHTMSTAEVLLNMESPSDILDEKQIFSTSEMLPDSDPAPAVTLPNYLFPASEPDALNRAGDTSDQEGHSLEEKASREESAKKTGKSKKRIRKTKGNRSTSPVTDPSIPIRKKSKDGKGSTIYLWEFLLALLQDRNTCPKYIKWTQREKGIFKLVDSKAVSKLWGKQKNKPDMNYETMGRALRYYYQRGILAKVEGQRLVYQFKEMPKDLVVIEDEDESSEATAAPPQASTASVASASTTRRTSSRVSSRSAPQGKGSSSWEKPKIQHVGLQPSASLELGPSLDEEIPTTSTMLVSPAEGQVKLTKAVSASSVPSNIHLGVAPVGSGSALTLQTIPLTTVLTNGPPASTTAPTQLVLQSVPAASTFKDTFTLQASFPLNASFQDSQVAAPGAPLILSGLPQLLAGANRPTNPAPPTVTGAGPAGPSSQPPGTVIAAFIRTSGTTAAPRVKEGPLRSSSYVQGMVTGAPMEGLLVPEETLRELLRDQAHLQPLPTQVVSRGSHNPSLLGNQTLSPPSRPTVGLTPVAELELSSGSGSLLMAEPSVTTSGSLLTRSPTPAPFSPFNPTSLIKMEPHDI
# Sequence of CRX (O43186 whole entry): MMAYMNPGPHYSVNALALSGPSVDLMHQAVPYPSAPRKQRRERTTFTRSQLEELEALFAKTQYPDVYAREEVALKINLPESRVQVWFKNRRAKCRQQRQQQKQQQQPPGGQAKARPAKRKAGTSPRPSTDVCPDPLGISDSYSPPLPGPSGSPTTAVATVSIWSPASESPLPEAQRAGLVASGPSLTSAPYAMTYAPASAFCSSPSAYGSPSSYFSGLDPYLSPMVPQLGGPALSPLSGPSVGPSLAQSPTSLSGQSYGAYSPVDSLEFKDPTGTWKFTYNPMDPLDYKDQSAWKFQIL
# Sequence of SPIB (Q01892 whole entry): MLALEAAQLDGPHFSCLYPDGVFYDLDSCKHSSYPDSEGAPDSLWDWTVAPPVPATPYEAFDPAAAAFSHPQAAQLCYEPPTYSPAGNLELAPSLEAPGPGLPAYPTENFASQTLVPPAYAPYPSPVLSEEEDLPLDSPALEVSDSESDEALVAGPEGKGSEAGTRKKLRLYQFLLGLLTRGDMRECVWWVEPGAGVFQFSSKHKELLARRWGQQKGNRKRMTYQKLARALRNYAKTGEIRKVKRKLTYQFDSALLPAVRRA
# Sequence of ETV1 (P50549 whole entry): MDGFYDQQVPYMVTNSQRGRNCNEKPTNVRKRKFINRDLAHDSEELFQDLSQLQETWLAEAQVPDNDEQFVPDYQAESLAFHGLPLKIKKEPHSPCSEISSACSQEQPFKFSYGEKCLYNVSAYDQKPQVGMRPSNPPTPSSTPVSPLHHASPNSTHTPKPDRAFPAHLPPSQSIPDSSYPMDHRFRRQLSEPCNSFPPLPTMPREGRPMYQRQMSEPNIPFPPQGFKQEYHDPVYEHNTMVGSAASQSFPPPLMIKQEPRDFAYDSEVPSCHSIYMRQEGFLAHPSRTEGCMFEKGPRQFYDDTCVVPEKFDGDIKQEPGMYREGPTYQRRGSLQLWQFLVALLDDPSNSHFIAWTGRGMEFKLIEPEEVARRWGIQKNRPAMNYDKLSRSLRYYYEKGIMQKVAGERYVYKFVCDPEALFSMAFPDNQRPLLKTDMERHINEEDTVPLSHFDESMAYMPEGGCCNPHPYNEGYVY
# Sequence of HSF1 (Q00613 whole entry): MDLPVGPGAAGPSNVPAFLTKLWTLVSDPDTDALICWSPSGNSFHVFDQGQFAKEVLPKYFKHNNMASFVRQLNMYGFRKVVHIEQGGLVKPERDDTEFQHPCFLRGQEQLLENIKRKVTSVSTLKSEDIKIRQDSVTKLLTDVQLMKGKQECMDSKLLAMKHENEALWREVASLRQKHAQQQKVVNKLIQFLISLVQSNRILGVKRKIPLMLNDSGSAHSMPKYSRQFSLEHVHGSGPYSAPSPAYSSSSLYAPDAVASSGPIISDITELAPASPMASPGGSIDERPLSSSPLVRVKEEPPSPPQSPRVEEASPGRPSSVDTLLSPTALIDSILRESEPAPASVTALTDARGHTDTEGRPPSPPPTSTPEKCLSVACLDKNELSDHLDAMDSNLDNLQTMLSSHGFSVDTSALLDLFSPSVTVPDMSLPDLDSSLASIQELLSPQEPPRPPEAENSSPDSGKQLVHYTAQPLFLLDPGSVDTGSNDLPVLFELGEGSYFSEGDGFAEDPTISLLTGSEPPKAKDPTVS
# Sequence of ELF1 (P32519 whole entry): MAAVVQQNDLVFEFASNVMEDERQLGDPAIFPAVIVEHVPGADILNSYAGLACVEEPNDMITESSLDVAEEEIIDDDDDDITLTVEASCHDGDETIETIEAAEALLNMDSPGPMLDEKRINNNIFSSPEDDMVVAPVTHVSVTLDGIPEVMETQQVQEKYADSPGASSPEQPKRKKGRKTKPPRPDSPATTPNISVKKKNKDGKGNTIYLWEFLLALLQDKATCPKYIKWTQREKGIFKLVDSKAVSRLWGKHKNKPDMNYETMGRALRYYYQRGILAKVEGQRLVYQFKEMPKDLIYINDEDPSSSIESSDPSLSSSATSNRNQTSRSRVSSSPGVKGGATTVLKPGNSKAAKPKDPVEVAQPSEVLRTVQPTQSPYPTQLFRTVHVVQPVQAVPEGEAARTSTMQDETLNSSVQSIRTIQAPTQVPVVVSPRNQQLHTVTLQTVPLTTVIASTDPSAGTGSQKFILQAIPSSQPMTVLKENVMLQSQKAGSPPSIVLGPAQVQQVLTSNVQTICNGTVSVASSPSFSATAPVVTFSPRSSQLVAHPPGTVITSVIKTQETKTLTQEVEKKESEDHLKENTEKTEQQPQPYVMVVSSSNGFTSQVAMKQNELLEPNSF
# Sequence of ETV5 (P41161 whole entry): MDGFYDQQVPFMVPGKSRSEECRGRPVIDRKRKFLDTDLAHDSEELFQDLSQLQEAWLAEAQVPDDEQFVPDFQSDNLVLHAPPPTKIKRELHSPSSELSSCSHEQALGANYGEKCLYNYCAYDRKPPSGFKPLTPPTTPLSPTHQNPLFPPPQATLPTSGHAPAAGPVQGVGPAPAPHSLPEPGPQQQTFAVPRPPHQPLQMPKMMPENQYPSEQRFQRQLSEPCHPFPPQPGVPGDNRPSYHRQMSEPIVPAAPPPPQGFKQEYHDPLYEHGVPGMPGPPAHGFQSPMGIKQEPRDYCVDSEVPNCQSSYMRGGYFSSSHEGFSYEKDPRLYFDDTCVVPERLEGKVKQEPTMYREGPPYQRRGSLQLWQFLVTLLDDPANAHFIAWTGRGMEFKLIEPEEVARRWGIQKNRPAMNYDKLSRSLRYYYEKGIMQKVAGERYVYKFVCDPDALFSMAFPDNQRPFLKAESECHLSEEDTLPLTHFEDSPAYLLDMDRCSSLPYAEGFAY
sequence,measurement,setting,value
TCTAAC,binding signal,[1],"1.18 fold enrichment (6-mer frequency, TF over GST control)"
same,binding signal,[2],"1.28 fold enrichment (6-mer frequency, TF over GST control)"
same,binding signal,[3],"1.16 fold enrichment (6-mer frequency, TF over GST control)"
same,binding signal,[4],"1.22 fold enrichment (6-mer frequency, TF over GST control)"
same,binding signal,[5],"1.21 fold enrichment (6-mer frequency, TF over GST control)"
same,binding signal,[6],"1.16 fold enrichment (6-mer frequency, TF over GST control)"
same,binding signal,[7],"1.13 fold enrichment (6-mer frequency, TF over GST control)"
same,binding signal,[8],"1.19 fold enrichment (6-mer frequency, TF over GST control)"
same,binding signal,[9],"1.16 fold enrichment (6-mer frequency, TF over GST control)"
same,binding signal,[10],"1.23 fold enrichment (6-mer frequency, TF over GST control)"
same,binding signal,[11],"1.21 fold enrichment (6-mer frequency, TF over GST control)"
same,binding signal,[12],"1.25 fold enrichment (6-mer frequency, TF over GST control)"
same,binding signal,[13],"1.07 fold enrichment (6-mer frequency, TF over GST control)"
same,binding signal,[14],"1.22 fold enrichment (6-mer frequency, TF over GST control)"
same,binding signal,[15],"1.2 fold enrichment (6-mer frequency, TF over GST control)"
same,binding signal,[16],"1.12 fold enrichment (6-mer frequency, TF over GST control)"
same,binding signal,[17],"1.23 fold enrichment (6-mer frequency, TF over GST control)"
same,binding signal,[18],"1.24 fold enrichment (6-mer frequency, TF over GST control)"
same,binding signal,[19],"1.16 fold enrichment (6-mer frequency, TF over GST control)"
